Source: PubChem
Tg IFNy HTS – T. gondii growth inhibition with IFN-gamma, primary screen, cell-based; Toxoplasma gondii growth in IFN-gamma-treated host cells; active compounds read low; activity change, negative = inhibition, % (test concentration not listed); actives 3.8% (n = 69,000); AID 1259416, 2018; in the data active means activity change below about -70%, passing the limit was not always enough;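 further: host cells are HeLa cells infected with Toxoplasma gondii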
* = called active by the depositor. This is one part of a sample in which hits are shown more often than they occur.

SMILES | Tg IFNy HTS
O=C(NCc1nnc2n1CCCC2)c1cccc(C2CCNC2)c1 (stereo not given) | 5
O=C(NCCc1csc(-c2ccccc2)n1)[C@H]1CSCN1S(=O)(=O)c1ccccc1 | -27
CCOC(=O)c1[nH]ncc1-c1c(-c2ccccc2)ncn1C1CC=CC1 | -39
CCCS(=O)(=O)NCC1COCc2c(C)nnn2C1 (stereo not given) | 52
Cc1cccc(CN2CCN(Cc3cnc(N4CCCC4)nc3)CC2=O)c1 | -9
Cc1ccc2nc(CCNC(=O)[C@@]34CC[C@@](C)(OC3=O)C4(C)C)[nH]c2c1 | -11
CC(=O)N1[C@H](CN2CCCC2)C[C@H]2CN(C(=O)c3ccco3)CC[C@H]21 | -4
COc1ccc(CN2CC[C@H]3[C@@H](CO[C@H]3CC(=O)NC3CC3)C2)cc1 | 2
O=C1CCCc2c1[nH]c1ccc(-c3ccccc3CO)cc21 | -75*
COc1cc(C(=O)O)ccc1NC(=O)[C@@H]1N[C@@H](CC(C)(C)C)[C@](C#N)(c2ccc(Cl)cc2F)[C@H]1c1cccc(Cl)c1F | -80*
COCCN1CCc2nc(SCc3nc(-c4ccccc4OC)oc3C)[nH]c(=O)c2C1 | 8
CN1CCN(C(=O)C2CCC(=O)NC(=O)N2)CC(Cc2ccc(-c3ccccc3)cc2)C1=O (stereo not given) | -24
COCC(=O)N1C[C@@H]2c3nc(NCC4CC4)ncc3CS(=O)(=O)[C@H]2C1 | -1
Cc1cc(C)nc(C2CCN(S(=O)(=O)N3CCOCC3)C2)n1 (stereo not given) | -45
COc1ccc2c(c1)NC1(CCN(C(=O)Cc3ccccc3)CC1)c1cccn1-2 | 17
CC1CCc2cc(F)ccc2N1C(=O)c1cc2cccnc2n(Cc2ccccc2F)c1=O (stereo not given) | -28
Cc1ccc(-c2nc(-c3noc4ccc(C(=O)N5CCCN(C)CC5)cc34)co2)cc1 | -35
COCC(=O)Nc1ccc(-c2ccc(F)cc2OC)cc1 | 32
Cc1cc(C(=O)N2CCc3nc(N4CCCC4)nc(C)c3CC2)c(C)o1 | -5
NC(=O)c1cc(-c2cc(NCc3ccccn3)nc3[nH]ccc23)cs1 | -47
O=Nc1c(-c2c(O)[nH]c3cc(Br)ccc23)[nH]c2ccccc12 | -92*
O=C(NCCc1c[nH]c2ccc(Cl)cc12)c1sc2ncccc2c1-n1cccc1 | 423
CC(Cc1cccnc1)Nc1nccc(-c2cnn(-c3ccccc3F)c2)n1 (stereo not given) | -72*
O=S(=O)(c1ccc(F)cc1)N1CCc2nc(-c3ccccc3)sc2C1 | 45
Cc1ccc(Nc2nc(C(=O)Nc3ccccc3Cl)nc3ccccc23)cc1 | -58
SMILES | Tg IFNy HTS
CCOc1ccccc1-c1nc(Cc2noc(-c3ccccc3)n2)c(C)o1 | -101*
COC(=O)c1ccc(NC(=O)CSc2nnc3c(n2)[nH]c2ccc(F)cc23)cc1 | -70*
O=S(=O)(c1ccc(F)c(F)c1)N1CCN(c2nc(-c3cccs3)ns2)CC1 | -14
Cc1ccc(CN(CCCn2ccnc2)Cc2ccncc2)o1 | 29
O=C(Cn1ncc2c(N3CCOCC3)ncnc21)NCc1ccc(C(F)(F)F)cc1 | -35
OC1(Cn2cnc3ccccc32)CCN(Cc2ccc(F)cc2)CC1 | 30
Cn1cnc(S(=O)(=O)N2CCCC(N)CC2)c1 (stereo not given) | -1
Cc1cc(OCC(=O)Nc2ccc(C(=O)OCC(C)C)cc2)cc(C)c1Cl | -55
CCCC#Cc1ccc2c(c1)O[C@@H](CN(C)Cc1ccccn1)[C@H](C)CN([C@@H](C)CO)S2(=O)=O | -29
Clc1ccc(-c2nnc(-c3nc(NCc4ccccc4)c4ccccc4n3)o2)cc1 | 137
c1coc(CNC2CCN(c3ccc4c(c3)OCCO4)CC2)c1 | 11
CCc1nn(C)c(Cl)c1CN1CCC2(CCNCC2)CC1 | 5
CCC(=O)N1CCC2(CC1)Nc1ccc(Cl)cc1-n1cccc12 | 51
Cc1cc(C(=O)Nc2ccc3c(c2)C(=O)N(C)[C@@H]2CC[C@@H](CC(=O)O)O[C@H]2CO3)no1 | 14
COc1ccc2c(O[C@H]3CC4C(=O)N(C)CCCC/C=C\[C@@H]5C[C@@]5(C(=O)NS(=O)(=O)C5CC5)NC(=O)[C@@H]4C3)cc(-c3nc(C(C)C)cs3)nc2c1C (stereo not given in full) | -74*
CC(C)NC(=O)C(C)N1CCc2onc(-c3ccc(C(F)(F)F)cc3)c2C1 (stereo not given) | 1
Cc1nc2n(Cc3ccccc3)c3ccccc3n2c1C(=S)Nc1ccccc1 | -114*
Cc1nc(-c2ccc(Cl)cc2)sc1CCNC(=O)c1c(F)cccc1F | -46
CCCc1cnc(C)nc1-c1cccc2cnccc12 | -5
CC(C)n1c(C(=O)NCCN(C)C)nc2c1CCN(c1ncccn1)C2 | 5
COC(=O)c1c(NCC(C)O)c2cccc(Cl)c2[nH]c1=O (stereo not given) | 29
Cc1cccc(CN2CCC3(CCC(COCC4CC4)N3C)CC2)n1 (stereo not given) | -85*
CCC(=O)NCc1ccccc1-c1ccccc1CO | -39
Cc1ccccc1-c1nc(Cn2nnc(C(=O)Nc3ccc(F)cc3F)c2C)c(C)o1 | 215
Cc1nc(CC(=O)N2CCCCC2c2[nH]ncc2C)cs1 (stereo not given) | -34
Cc1nc(-c2cnn(C)c2)nc2c1CN(C(=O)c1ccc(N(C)C)cc1)CC2 | 0
